# Results from PubChem BioAssay (Tox21).
# Inconclusive results are not listed. A number with no mark means an inactive call. Calls follow the shape of the full dose curve.
# Test: p53 small molecule agonists, cell-based qHTS assay: qHTS cell viability counter screen (AID 1963581); also: nearly all actives have a fitted effect of over 45% in size
# Conditions: p53RE-bla HCT-116 viability, ATP luminescence, 16 h; series mostly up to 66 µM; activity change, negative = cytotoxicity: at the top concentration
# How it was run: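 Viability was counter-screened in parallel with the p53 agonist reporter by measuring intracellular ATP luminescence in the same HCT-116 p53RE-bla wells after 16 h compound treatment at 37 C.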
# % is scaled to controls: 0 for no effect and ±100 for the full control effect.
row,SMILES,"activity change, negative = cytotoxicity"
1,CC(=O)c1ccc(Cl)c(Cl)c1Cl,6.57%
2,O=C(O)CCC(=O)c1ccc(-c2ccccc2)cc1,8.18% [at 30.3 µM]
3,CCCCCCCCOC(C)=O,-6.02%
4,O=C(Nc1ccc2c(O)c(N=Nc3ccc(N=Nc4ccc(S(=O)(=O)O)cc4)cc3)c(S(=O)(=O)O)cc2c1)c1ccccc1,-6.06%
5,CC(C)(C)C(=O)/C=C/c1ccc(Cl)cc1,-0.0443%
6,OCC(O)[C@@H](O)[C@H](O)[C@H](O)CO[C@H]1O[C@H](CO)[C@@H](O)[C@H](O)[C@H]1O (stereo partly drawn),3.58%
7,C[C@@H](CN1CC(=O)NC(=O)C1)N1CC(=O)NC(=O)C1,0.857% [at 30.3 µM]
8,Cc1ccsc1C(=CCCN1CCC[C@@H](C(=O)O)C1)c1sccc1C,2.42% [at 30.3 µM]
9,CCCCCCCCCCC(=O)O,-3.09%
10,CCOc1nc2cccc(C(=O)O)c2n1Cc1ccc(-c2ccccc2-c2nn[nH]n2)cc1,1.52% [at 30.3 µM]
11,CCCc1nc2c(C)cc(-c3nc4ccccc4n3C)cc2n1Cc1ccc(-c2ccccc2C(=O)O)cc1,-12.4% [at 30.3 µM]
12,CCOCCOCCOC(C)=O,-0.353%
13,CO[Si](C)(OC)c1ccccc1,-8.22%
14,Cc1ccc(N(CC2=NCCN2)c2cccc(O)c2)cc1,-1.32% [at 30.3 µM]
15,COC(=O)c1ccccc1Cl,5.63%
16,CNS(=O)(=O)Cc1ccc2[nH]cc(CCN(C)C)c2c1,14.2% [at 30.3 µM]
17,COc1cccc(O)c1,9.38%
18,CC[C@H]1OC(=O)[C@H](C)[C@@H](O[C@H]2C[C@@](C)(OC)[C@@H](O)[C@H](C)O2)[C@H](C)[C@@H](O[C@@H]2O[C@H](C)C[C@H](N(C)C)[C@H]2O)[C@](C)(OC)C[C@@H](C)C(=O)[C@H](C)[C@@H](O)[C@]1(C)O,1.38%
